The whole screen tested about 190,000 compounds, of which about 810 (0.43%) were called active. Rule as the data show it: active = inhibition above about 50%; inactive = the rest. The entries come from a sample that favours actives as a whole.
molecular target: Mannose-6-phosphate isomerase (Homo sapiens) (UniProt P34949); test: inhibitors of human PMI, primary screen, biochemical, fluorescence intensity, coupled assay (AID 1209); details: purified PMI enzyme, at 20 µM, hits give high values;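 also: plate controls were DMSO vehicle for no effect and wells lacking substrate for full effect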
Sequence (P34949 whole entry, looked up): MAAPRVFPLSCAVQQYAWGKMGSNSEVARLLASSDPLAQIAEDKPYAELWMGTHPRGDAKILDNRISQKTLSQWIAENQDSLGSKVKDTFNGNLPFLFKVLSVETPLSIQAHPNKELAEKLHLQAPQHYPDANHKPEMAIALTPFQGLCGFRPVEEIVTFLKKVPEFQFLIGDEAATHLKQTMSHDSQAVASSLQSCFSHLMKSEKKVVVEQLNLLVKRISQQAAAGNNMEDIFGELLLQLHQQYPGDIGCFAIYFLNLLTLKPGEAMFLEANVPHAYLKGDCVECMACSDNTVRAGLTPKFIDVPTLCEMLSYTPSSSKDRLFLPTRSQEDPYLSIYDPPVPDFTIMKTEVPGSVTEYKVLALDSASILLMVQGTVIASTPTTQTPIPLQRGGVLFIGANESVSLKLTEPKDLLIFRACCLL

Row | Structure (SMILES) | inhibition
1 | O=C(CSc1nc2c(sc3ccccc32)c(=O)n1Cc1ccccc1)NCC1CCCO1 (configuration not stated) | 15.3% (inactive)
2 | COc1ccc2cc(/C(C)=N/NC(=O)C3CC3)ccc2c1 | -1.6% (inactive)
3 | CCSc1nnc(N)s1 | -0.6% (inactive)
4 | CCOC(=O)c1cnc2ccc(C)cc2c1NCCO | -0.9% (inactive)
5 | CNCCOc1ccccc1C(C)(C)C | 5.9% (inactive)
6 | COc1cc(O)c2c(c1)OC(c1ccc(O)cc1)CC2=O (configuration not stated) | -1.3% (inactive)
7 | CCN(CCNC(=O)C1CCN(S(=O)(=O)c2cccc3cccnc23)CC1)c1ccccc1 | 8.4% (inactive)
8 | O=C1NC(=O)/C(=C\c2ccc(O)cc2O)S1 | 53.5% (active)
9 | COc1ccc(C(=O)N/N=C(\C)CC(=O)N2CCN(C=O)CC2)cc1 | 5.1% (inactive)
10 | Cc1snc(SCC(=O)c2ccc(Cl)cc2)c1C#N | 56.7% (active)
11 | C/C(=C\C(=O)Nc1nccs1)c1ccccc1 | 9.8% (inactive)
12 | Cc1ccc(/C=N/n2c(C)nnc2C)cc1 | 3.6% (inactive)
13 | COCCCNC(=O)CCC(=O)NNc1nc2ccccc2c2nc(C)nn12 | -1.5% (inactive)
14 | COc1ccc(F)cc1C(=O)C1CCCN(C(=O)C2=C(C)OCCO2)C1 (configuration not stated) | 5.1% (inactive)
15 | Cc1ccc(O)c(C=Nc2ccc3[nH]ncc3c2)c1 | 51.9% (active)
16 | CC12c3ccccc3C(c3ccccc31)C1C(=O)N(Cc3cccnc3)C(=O)[C@H]12 (some centres not stated) | 4.1% (inactive)
17 | Clc1ss/c(=N\c2ccccn2)c1Cl | -30.7% (inactive)
18 | CCOC(=O)N1CCN(C(=O)CSc2ccc(-c3ccc(OC)cc3)nn2)CC1 | -0.8% (inactive)
19 | O=C(CN1C(=O)c2cccc3cccc(c23)C1=O)N1CCOCC1 | 24.7% (inactive)
20 | Oc1cc(-c2ccccc2)c2ccccc2c1 | 82.6% (active)
21 | CCOc1ccccc1C1CC(=O)NC(SCC(=O)Nc2nccs2)=C1C#N (configuration not stated) | -8.2% (inactive)

Row | Structure (SMILES) | inhibition
22 | O=C(N/C(=C\c1cccc([N+](=O)[O-])c1)C(=O)N1CCOCC1)c1ccc([N+](=O)[O-])cc1 | 12.3% (inactive)
23 | O=C(C1CCCN(S(=O)(=O)c2cnc[nH]2)C1)N(CCc1ccccc1)Cc1ccccc1 (configuration not stated) | 9.1% (inactive)
24 | CCOC(=O)c1sc(=S)n(-c2ccc(C)cc2)c1N | 30.1% (inactive)
25 | COc1ccc(NS(=O)(=O)c2ccc(N3CCOCC3)c(NC(=O)C(C)C)c2)cc1 | -20% (inactive)
26 | COC(=O)Cn1c(=O)n(CCc2ccccc2)c(=O)c2c3c(sc21)CCCC3 | 23% (inactive)
27 | O=C(Nc1ccc2c(c1)OCCO2)c1ccc2ccccc2n1 | -3.6% (inactive)
28 | CCC1=[N+](C)c2cccc3cccc(c23)N1C | 51% (active)
29 | CC(C)C(C)NC(=O)COC(=O)c1cccc(C(=O)OCC(=O)NC(C)C(C)C)n1 (configuration not stated) | 21.9% (inactive)
30 | COc1ccc(-c2nc(SC(CC(=O)NCCN3CCOCC3)c3cccs3)n[nH]2)cc1 (configuration not stated) | 2.7% (inactive)
31 | COC(=O)c1ccc(CSc2nnc(C)s2)cc1 | 8.5% (inactive)
32 | COc1cc(CNc2ccc(CNc3ncn[nH]3)cc2)ccc1OCC(=O)NC(C)(C)C | 0.6% (inactive)
33 | Cc1ccc(NCc2ccccc2O)c(C)c1 | 2.8% (inactive)
34 | COC(=O)c1c(C(=O)OC)c2cc(C(=O)c3ccccc3)ccn2c1Cl | -15.3% (inactive)
35 | CC(=O)Nc1ccc(S(=O)(=O)NNC(=O)COc2ccc(C)cc2)cc1 | 0.9% (inactive)
36 | Cc1oc2cc(O)ccc2c(=O)c1-c1cnn(-c2ccccc2)c1 | -5.2% (inactive)
37 | FC(F)(F)c1cnc(/C=C/Nc2ccccc2Cl)c(Cl)c1 | 12.3% (inactive)
38 | O=C1NC2=C(CCc3ccccc32)C(c2ccccc2)N1 (configuration not stated) | -24.4% (inactive)
39 | O=C(O)CC1S/C(=N/N=C/c2ccc(-c3ccc(Cl)c([N+](=O)[O-])c3)o2)NC1=O (configuration not stated) | -9% (inactive)
40 | Cc1nc(C)c(C(=O)NNC(=O)c2ccc(Br)cc2)s1 | 6.9% (inactive)
41 | CNS(=O)(=O)c1cnccc1N1CCN(C)CC1 | 9.4% (inactive)
42 | CCOC(=O)c1c(C2COc3ccccc3O2)csc1N (configuration not stated) | 19.8% (inactive)

Row | Structure (SMILES) | inhibition
43 | CCCC1=C(C(=O)OCC)C(/C=C/c2ccccc2)n2ncnc2N1 (configuration not stated) | 2.4% (inactive)
44 | CC(=O)Nc1ccc(NC(=S)Nc2ccc(F)cc2)cc1 | 3.2% (inactive)
45 | CC(C)OCCCNC(=S)Nc1ccc2nc3n(c(=O)c2c1)CCCCC3 | -2.7% (inactive)
46 | COc1ccccc1NS(=O)(=O)c1cc(NC(=O)c2ccc(=O)[nH]c2)ccc1N1CCOCC1 | 0.7% (inactive)
47 | CC(C)(C)c1ccc(C(=O)CSc2nc3ccccc3c(=O)[nH]2)cc1 | -6.3% (inactive)
48 | COc1ccccc1NS(=O)(=O)c1cccc(NC(=O)c2ccc3ccccc3n2)c1 | 17.4% (inactive)
49 | N#CC1=C(N)Oc2n[nH]c(-c3cccs3)c2C1C1C=CCCC1 (configuration not stated) | 2.1% (inactive)
50 | O=C(COC(=O)c1ccccc1Br)NCCC1=CCCCC1 | 5.8% (inactive)
51 | FC(F)(F)c1cc(-c2ccc(Cl)cc2)nc2ncnn12 | -7.2% (inactive)
52 | O=C1Nc2ccccc2C12Nc1ccccc1S2 (configuration not stated) | 58.7% (active)
53 | COc1ccc(C2=C(N)c3ccccc3C2=O)cc1 | 3.9% (inactive)
54 | CN1C(=O)SC(Nc2ccc(F)cc2)C1=O (configuration not stated) | 3.1% (inactive)
55 | Nc1ccc(-n2cnc3cc([N+](=O)[O-])ccc32)cc1 | 53.9% (active)
56 | Cc1cc([N+](=O)[O-])nn1CCCC(=O)Nc1sc2c(c1C(N)=O)CCCC2 | 53% (active)
57 | CC(C)CC(=O)N1CCN(Cc2ccc3c(c2)OCO3)CC1 | 3.6% (inactive)
58 | C(=Nc1cccc2c(N=Cc3ccco3)cccc12)c1ccco1 | 82.9% (active)
59 | CC1CCCN(CCC(=O)Nc2ccc(Br)cc2)C1 (configuration not stated) | -13.4% (inactive)
60 | S=C(Nc1ccc2cn[nH]c2c1)Nc1ccccc1Cl | 14.1% (inactive)
61 | COc1ccc(OC)c(Nc2nc(=O)c3cccnc3s2)c1 | 68.3% (active)
62 | Cc1ccc(N=c2ssnc2Cl)cc1 | 75.1% (active)
